{"source": "PubChem BioAssay AID651956", "about": "(Broad Institute, 2012)", "note": "Potency and affinity values are given separately. Records with an inconclusive call do not appear. Entries that show only a call come without a potency. Active and inactive are the calls of the source.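 The calls were made as follows: active = in every test run, a fitted half-maximal concentration for signal decrease at or below twice the highest tested concentration; inconclusive = runs disagree, flat 30 to 70% decrease, or poor fit; inactive = the rest.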"}
{"experiment": "activation of miR-122 Renilla sensor silencing – cell-based, Huh7 psiCHECK-miR122, Renilla luciferase, cherry-picked, dose response (AID 651956);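 also: Renilla luciferase from a miR-122 sensor reporter so lower signal means miR-122 activation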", "conditions": "Huh7 psiCHECK-miR122 Renilla luciferase reporter, 48 h; series mostly up to 35 µM"}
{"smiles": "Cc1ccc(-c2nnn(CC(=O)N(CC(=O)NCC3CCCO3)c3ccccc3)n2)o1", "note": "(stereo not drawn)", "outcome": "inactive"}
{"smiles": "N#Cc1ccc(NC(=O)Nc2ccc(Oc3ccc(NC(=O)Nc4ccc(C#N)cc4)cc3)cc2)cc1", "outcome": "inactive"}
{"smiles": "CCCNC(=O)C[C@H]1CC[C@@H]2[C@H](COc3ccc(NC(=O)c4cccs4)cc3C(=O)N2C)O1", "outcome": "inactive"}
{"smiles": "CCCNC(=O)C[C@H]1CC[C@H]2[C@H](COc3ccc(NC(=O)c4ccc(C(F)(F)F)cc4)cc3C(=O)N2C)O1", "outcome": "inactive"}
{"smiles": "CC(C)NC(=O)N1C[C@@H]2[C@H](c3ccccc31)[C@@H](CO)N2C(=O)c1cccnc1", "outcome": "inactive"}
{"smiles": "COCC(=O)N(C[C@@H]1N[C@H](CO)[C@H]1c1ccc(C2=CCCC2)cc1)C(C)C", "outcome": "inactive"}
{"smiles": "O=C(NC[C@@H]1[C@@H](c2ccccc2)[C@H](CO)N1C(=O)C1CCC1)NC1CCCC1", "outcome": "inactive"}
{"smiles": "CC(C)CC#Cc1ccc2c(c1)O[C@H](CN(C)C(=O)c1cnccn1)[C@H](C)CN([C@H](C)CO)S2(=O)=O", "outcome": "inactive"}
{"smiles": "COc1ccccc1C(=O)N1C[C@@H]2[C@H](c3ccccc31)[C@H](CO)N2CC1CCCC1", "outcome": "inactive"}
{"smiles": "Cc1cccc(NC(=O)Nc2ccc3c(c2)C(=O)N(C)[C@H]2CC[C@@H](CC(=O)NCc4ccccc4Cl)O[C@H]2CO3)c1", "outcome": "inactive"}
{"smiles": "Fc1ccc(CN2CCN(c3ncnc4scc(-c5ccc(F)cc5)c34)CC2)cc1", "outcome": "inactive"}
{"smiles": "COCC(=O)NC[C@H]1[C@@H](c2ccc(C3=CCCC3)cc2)[C@H](CO)N1C(=O)C1CC1", "outcome": "inactive"}
{"smiles": "O=C(CN1CCN(c2nc(-c3ccccc3)cs2)CC1)Nc1ccc2c(c1)OCO2", "outcome": "inactive"}
{"smiles": "CN[C@H]1C[C@H]2c3[nH]c4ccc(-c5ccc(OC)cc5)cc4c3CCN2C(=O)[C@H]1[C@H](C)O", "outcome": "inactive"}
{"smiles": "CN1C(=O)c2cc(NC(=O)Nc3ccc(Cl)cc3)ccc2OC[C@H]2O[C@H](CC(=O)NCCN3CCCCC3)CC[C@H]21", "outcome": "inactive"}
{"smiles": "CO[C@@H]1CN(C)C(=O)c2ccc(NS(=O)(=O)c3cccc(F)c3)cc2OC[C@@H](C)NC[C@H]1C", "outcome": "inactive"}
{"smiles": "Cc1nn(C)cc1NC(=O)C[C@H]1CC[C@H]2[C@H](COc3ccc(NC(=O)c4cccc(F)c4)cc3C(=O)N2C)O1", "outcome": "inactive"}
{"smiles": "CCNC(=O)Nc1ccc2c(c1)C(=O)N(C)[C@H]1CC[C@H](CC(=O)Nc3cccc(F)c3)O[C@@H]1CO2", "outcome": "inactive"}
{"smiles": "CC(=O)N1[C@H](CNC(=O)C2CC2)[C@H](c2ccc(-c3cccc(F)c3)cc2)[C@@H]1CO", "outcome": "inactive"}
{"smiles": "CNC(=O)C[C@H]1CC[C@H]2[C@@H](COc3ccc(NC(=O)C(C)C)cc3C(=O)N2C)O1", "outcome": "inactive"}
{"smiles": "CNC(=O)C[C@@H]1CC[C@@H]2[C@@H](COc3ccc(NC(=O)Cc4cccs4)cc3C(=O)N2C)O1", "outcome": "inactive"}
{"smiles": "CN(C)CCCNC(=O)C[C@H]1CC[C@H]2[C@H](COc3ccc(NS(C)(=O)=O)cc3C(=O)N2C)O1", "outcome": "inactive"}
{"smiles": "CN1C(=O)c2cc(NC(=O)c3ccccc3F)ccc2OC[C@H]2O[C@H](CC(=O)NCc3ccc4c(c3)OCO4)CC[C@@H]21", "outcome": "inactive"}
{"smiles": "C/C=C/c1ccc([C@@H]2[C@@H](CO)N[C@@H]2CN(CC)C(=O)CN2CCOCC2)cc1", "outcome": "inactive"}
{"smiles": "CN1C(=O)c2cc(NC(=O)c3ccno3)ccc2OC[C@H]2O[C@@H](CC(=O)NCC3CC3)CC[C@@H]21", "outcome": "inactive"}
{"smiles": "CN1C(=O)c2cc(NC(=O)c3ccc4c(c3)OCO4)ccc2OC[C@H]2O[C@@H](CC(=O)O)CC[C@@H]21", "outcome": "inactive"}
{"smiles": "CCCNC(=O)C[C@H]1CC[C@@H]2[C@H](COc3ccc(NC(=O)c4cc(F)cc(F)c4)cc3C(=O)N2C)O1", "outcome": "inactive"}
{"smiles": "COCC(=O)Nc1ccc2c(c1)C(=O)N(C)[C@@H]1CC[C@H](CC(=O)NC3CCCC3)O[C@H]1CO2", "outcome": "inactive"}
{"smiles": "CNC(=O)C[C@H]1CC[C@H]2[C@H](COc3ccc(NC(=O)c4cccc(F)c4)cc3C(=O)N2C)O1", "outcome": "inactive"}
{"smiles": "O=C(Nc1ncc(Cc2cccc(C(F)(F)F)c2)s1)c1ccc(-c2cccc([N+](=O)[O-])c2)o1", "outcome": "inactive"}
{"smiles": "COc1ccc(C#Cc2ccc3c(c2)O[C@@H](CN(C)C(=O)CN2CCOCC2)[C@@H](C)CN([C@H](C)CO)S3(=O)=O)cc1", "outcome": "inactive"}
{"smiles": "C[C@@H]1CN([C@@H](C)CO)C(=O)c2cc(NC(=O)Nc3ccc(C(F)(F)F)cc3)ccc2O[C@@H]1CN(C)CC1CCCCC1", "outcome": "inactive"}
{"smiles": "CCCNC(=O)C[C@H]1CC[C@@H]2[C@@H](COc3ccc(NC(=O)c4ccc5c(c4)OCO5)cc3C(=O)N2C)O1", "outcome": "inactive"}
